Assay outcomes (PubChem BioAssay)
Hits are enriched below; roughly 5.9% of the tested compounds scored in any of these assays.
HepG2 tox-1 – kills HepG2 cells in TGF-b inhibitor counter-screen; Potency, µM (highest dose often 46.1 µM), actives largely listed as cytotoxic; AID 588856; 0.76% of 410,000 active; HepG2 CAGA-GFP viability, ATP luminescence, 18 h
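CellTiter-Glo luminescence gave cytotoxicity after 18 hours at 37 degrees C. The cells were HepG2 CAGA-GFP in 1% FBS DMEM, stimulated with 500 pg/mL TGF-beta after compound addition. %Activity was normalised to no-cell wells (complete cell-killing) and DMSO (no toxicity), and curves were fitted and classified.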
KB-3-1 cytotox – kills parental KB-3-1 adenocarcinoma cells; KB-3-1 viability, CellTiter-Glo ATP luminescence, 72 h; 1.4% of 400,000 active; Potency, µM (doses to about 46.1 µM), most hits filed as cytotoxic; note: nearly all actives have a fitted effect of over 60% in size
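KB-3-1 parental drug-naive adenocarcinoma cells in DMEM/10% FBS, incubated 72 h at 37 C with pin-transferred compounds across a concentration series. Viability by CellTiter-Glo luminescence; concentration-response curves fitted after normalization.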
KB-V1 MDR tox – KB-V1 MDR subline cytotoxicity. KB-V1 MDR cells viability, CellTiter-Glo, 72 h. Potency, µM (top dose mostly 46.1 µM), most hits filed as cytotoxic. 3.4% of 400,000 active. AID 1347076; note: nearly all actives have a fitted effect of over 60% in size
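Drug-selected KB-V1 cells, grown in DMEM lacking phenol red with 10% FBS, receive compound titrations; after three days at 37 degrees C, surviving cell ATP is quantified by CellTiter-Glo luminescence and responses normalized and curve-fitted.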
ATXN2 expr inh – reduces ATXN2 reporter expression in HEK-293 cells | HEK-293 ATXN2-luciferase reporter, luminescence, 24 h | Potency, µM (doses to about 57 µM), actives largely listed as inhibitors | 0.72% of 360,000 active; note: nearly all actives have a fitted effect of over 55% in size
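qHTS (up to 57 uM final) was run with 24 h compound exposure of reporter cells at 37 °C. Each well was multiplexed: SteadyGlo luminescence measured ATXN2-luciferase expression after a fluorogenic Gly-Phe-AFC viability readout (25 uM final).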
TGFb SMAD3 inh – blocks TGF-b signaling | HepG2 CAGA-GFP TGF-b/SMAD3 reporter, GFP fluorescence, 18 h; TGF-beta stimulated, 500 pg/mL final | Potency, µM (doses to about 46.1 µM), usual class: inhibitors | 1.2% of 410,000 active | AID 588855; note: nearly all actives have a fitted effect of over 65% in size
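Read-out: total well GFP (ex488/em500-530) summed from mean per-cell fluorescence. Cells: HEPG2 CAGA-GFP, 1% FBS DMEM, 18 h at 37 degrees C with 500 pg/mL final TGF-beta. Unstimulated wells served as the full-inhibition control; stimulated DMSO wells = 0%.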
ATXN viability – viability counter-screen for ATXN expression inhibitors. AID 651635. Potency, µM (series often up to 56.7 µM), actives largely listed as cytotoxic. 0.49% of 400,000 active. S2 cells (HEK-293 line with an ATXN2-luciferase reporter) viability, CellTiter-Fluor protease fluorescence, 24 h; note: nearly all actives have a fitted effect of over 40% in size
TGFb confirm – TGF-b pathway inhibition, cherry-pick retest; shares compounds with TGFb SMAD3 inh; HepG2 CAGA-GFP TGF-b reporter, GFP fluorescence, 18 h; cells stimulated with TGF-beta, 500 pg/mL; Potency, µM (highest dose often 46.1 µM), usual class: inhibitors; 63% of 1,600 active; AID 720534; note: nearly all actives have a fitted effect of over 65% in size
HepG2 tox-2 – counter-screen for TGF-b inhibitors: cytotoxicity in HepG2 cells; AID 720535; Potency, µM (top dose mostly 46.1 µM), hits mostly inhibitors; HepG2 CAGA-GFP viability, ATP luminescence, 18 h; cells stimulated with TGF-beta, 500 pg/mL; 27% of 1,600 active; shares compounds with TGFb SMAD3 inh; note: nearly all actives have a fitted effect of over 70% in size
CCL64 TGFb inh – orthogonal confirmation of TGF-b inhibitors in CCL64 cells. 41% of 1,600 active. CCL64 CAGA-GFP reporter, TGF-b stimulated, GFP fluorescence, 18 h. AID 720536. shares compounds with TGFb SMAD3 inh. Potency, µM (series often up to 46.1 µM), actives largely listed as inhibitors; note: nearly all actives have a fitted effect of over 65% in size
TGFb COP inh – blocks TGF-b signaling in HepG2 COP reporter; shares compounds with TGFb SMAD3 inh; 3% of 1,600 active; Potency, µM (doses to about 46.1 µM), most hits filed as inhibitors; HepG2 COP-GFP TGF-b reporter, GFP fluorescence, 18 h; cells stimulated by added recombinant TGF-beta; note: nearly all actives have a fitted effect of over 70% in size
Numbers stand for hits; n = inactive; u = inconclusive; x = no result given. Calls come from the whole dose curve; as a rule, active = well fitted curve in the direction sought with a large enough effect; inconclusive = small, poorly fitted or top-dose-only effect, or another doubt; inactive = no such curve, though single readings can be large; an effect the other way counts as inactive or inconclusive.

SMILES | HepG2 tox-1 | KB-3-1 cytotox | KB-V1 MDR tox | ATXN2 expr inh | TGFb SMAD3 inh | ATXN viability | TGFb confirm | HepG2 tox-2 | CCL64 TGFb inh | TGFb COP inh
CCCOc1ccc(F)cc1-c1cc(C(=O)Nc2ccc(C)c(NS(C)(=O)=O)c2)[nH]n1 | n | u | 23µM | n | 18µM | n | u | u | 23µM | n
CCc1ccc(CCC(=O)Nc2ncc(Cc3ccccc3Cl)s2)o1 | n | u | n | n | 2µM | n | u | n | n | n
CCOC(=O)CNC(=O)CSc1nnc(Cn2c(=O)sc3ccccc32)n1-c1ccccc1C | n | n | n | n | u | n | u | n | n | n
O=C(c1ccco1)N1CCN(c2ccc([N+](=O)[O-])cc2Cl)CC1 | n | n | u | n | n | n | x | x | x | x
O=C(N/N=C/c1ccc(-c2ccccc2[N+](=O)[O-])o1)c1cncc(Br)c1 | n | n | n | n | n | n | x | x | x | x
O=C(/C=C/c1cccc([N+](=O)[O-])c1)c1cccs1 | n | u | u | u | 8.91µM | u | 11.6µM | 18.4µM | 5.8µM | n
Cc1ccc(OCC(=O)N(C)CC(=O)Nc2ccc(F)cc2)c([N+](=O)[O-])n1 | n | n | n | n | n | n | x | x | x | x
O=C(CCN1CCOCC1)c1ccc2c(c1)OCCO2 | n | u | n | n | 10µM | n | 21µM | 23µM | u | u
CCCC1=C(C(=O)OCC)C(c2cccs2)n2ncnc2N1 (stereo not drawn) | n | n | u | x | n | x | x | x | x | x
CC(C)C(=O)N1CCN(c2ccc(NC(=O)c3ccc([N+](=O)[O-])o3)cc2)CC1 | n | u | u | n | u | n | 5.8µM | 10µM | u | n
COc1ccccc1NC(=S)N(Cc1ccco1)Cc1cc2cccc(C)c2[nH]c1=O | n | n | u | n | n | n | x | x | x | x
COc1cc(OC)c(NC(=O)c2c(C)oc3ncnc(N4CCCCC4)c23)cc1Cl | n | n | n | n | n | n | x | x | x | x
CCn1c(C)nnc1SCC(=O)Nc1cccc(Cl)c1 | n | n | u | n | n | n | x | x | x | x
CSc1ccccc1NC(=O)CSCc1ccccc1Br | n | n | u | n | n | n | x | x | x | x
CCn1cc(C(=O)NCc2ccc(C)cc2)c(=O)c2cc(S(=O)(=O)N3CCC(C)CC3)ccc21 | n | n | n | n | n | n | x | x | x | x
O=C(CSc1nc(-c2ccc(Cl)cc2)cs1)Nc1cccc([N+](=O)[O-])c1 | n | u | u | x | 10µM | u | u | u | n | n
Cc1nnc2sc(-c3ccncc3)nn12 | n | n | n | n | n | n | x | x | x | x
CN(C)S(=O)(=O)N1CCc2ccc(NC(=O)c3ccc(C(F)(F)F)cc3)cc2C1 | n | u | u | n | u | n | n | u | n | n
CCCCOc1ccc(CNC(=O)c2cccc(NC(=O)N3CCSc4ncccc43)c2)cc1 | n | u | n | x | n | x | x | x | x | x
COc1ccccc1NS(=O)(=O)c1cccc(NC(=O)Nc2ccccc2)c1 | n | u | 20.6µM | n | 10µM | n | u | u | u | n
CCc1cccc(C)c1NC(=O)c1nc2ccccc2nc1N1CCCCC1 | n | n | n | n | n | u | x | x | x | x
O=c1c2ccccc2nc(/C=C/c2ccc([N+](=O)[O-])o2)n1CCCO | 3.2µM | 5.8µM | u | 4.5µM | 5.6µM | x | 3.3µM | 6.5µM | 5.8µM | u
CCc1ccccc1NC(=O)c1cc2sc(Cl)cc2n1CC | n | n | n | n | n | n | x | x | x | x
CCn1c(/C=C/c2cc(Br)ccc2O)nc2ccccc2c1=O | n | u | n | u | 10µM | n | u | u | n | n
COc1ccc(Cl)cc1Cn1c(C)c(C(=O)NCc2ccc(C#N)cc2)sc1=O | n | n | u | n | n | n | x | x | x | x
SMILES | HepG2 tox-1 | KB-3-1 cytotox | KB-V1 MDR tox | ATXN2 expr inh | TGFb SMAD3 inh | ATXN viability | TGFb confirm | HepG2 tox-2 | CCL64 TGFb inh | TGFb COP inh
CCC(c1nnnn1-c1ccc2c(c1)OCCO2)N1CCN(c2cccc(C)c2C)CC1 (stereo not drawn) | x | u | n | n | x | n | x | x | x | x
NC1=C(Br)C(=O)c2ncccc2C1=O | 2.8µM | 2.6µM | 3.7µM | 5.3µM | 2.8µM | 13µM | 1.2µM | 3.3µM | 4.6µM | 4.6µM
CCOc1ccc(NC(=O)c2ccc(F)c(S(=O)(=O)N3CCCC3)c2)cc1 | n | u | u | x | n | u | x | x | x | x
OCC1OC(n2ccc3c2ncn2ncnc32)C(O)C1O (stereo not drawn) | n | u | 0.65µM | x | 5µM | n | 1.8µM | 0.52µM | n | n
CN(C)c1ccc(-c2nc3cnccn3c2Nc2cccc(C(F)(F)F)c2)cc1 | n | n | n | n | n | n | x | x | x | x
C[C@@]12CCC=C[C@H]1[C@H](c1ccccc1Br)N(Cc1ccccc1)C2=O | n | n | n | n | 17.8µM | u | 18.4µM | u | u | n
COC(=O)c1cc2oc(C)cc2n1Cc1ccc(C)cc1 | n | x | x | x | n | x | x | x | x | x
COc1ccccc1/C=C/C(=O)N1CCc2cc(OC)c(OC)cc2C1C (stereo not drawn) | n | n | n | n | 14µM | n | 12µM | u | n | n
CN(C(=O)c1ccc(NC(=O)Cc2cccc(NC(=O)C3CCN(C(=O)CCc4ccccc4)CC3)c2)cc1)C1CCCC1 | n | n | n | n | 13µM | n | u | n | n | n
C(=C\c1ccccc1)/CN1CCN(C(CCc2ccccc2)c2nnnn2C2CCCC2)CC1 (stereo not drawn) | n | u | n | n | 11µM | u | 21µM | u | u | n
COCC(=O)Nc1cc(C(=O)N2CC3(C)CC2CC(C)(C)C3)c2c(c1)nc(-c1ccncc1)n2C (stereo not drawn) | x | x | x | x | x | n | x | x | x | x
CCOC(=O)c1noc2ncnc(Nc3cccc(C(F)(F)F)c3)c12 | n | n | n | n | n | n | x | x | x | x
N#C/C(=C\c1ccc(Sc2nc3ccccc3[nH]2)o1)c1ccccc1 | n | n | n | u | 10µM | n | 9.2µM | u | u | n
Cc1ccc(C)c(N2CCN(C(=O)c3cc4c(=O)n(Cc5cccs5)ccc4nc3C)CC2)c1 | n | n | u | u | n | u | x | x | x | x
Cc1ccc(S(=O)(=O)N2CCCCC2)cc1C(=O)OC1CCCCC1=O (stereo not drawn) | n | n | n | n | u | n | u | n | n | n
